Holding throughout (test): NCI-60 one-dose screen, 48 h (100 = growth as untreated, 0 = no growth, -100 = all killed)
What all share (settings): 10 µM unless noted

In experiment [1] the test system is BT-549 breast.
The test system of experiment [2] is MDA-MB-435 melanoma.
Experiment [3] relates to SW-620 colon.
The test system of experiment [4] is MCF7 breast.
Experiment [5] has as its system HCT-116 colon.
The subject of experiment [6] is HCC-2998 colon.
Experiment [7] deals with KM12 colon.

The structures appear in SMILES notation. The panel holds about 83,000 compounds, 20% with a hit somewhere; the sample as a whole holds those more often.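 Single-concentration screen, 48 h exposure, 96-well plates. Endpoint: percent growth. Below 10 = active.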 Unmarked numbers belong to inactive results. The source made the active and inactive calls.

For `Nc1ccc(C2=NN(C(=O)c3cc(-c4ccc(Cl)cc4)nc4ccccc34)C(c3ccccc3)C2)cc1` (centres undefined), the growth in experiment [1] is 35.1%; in experiment [2] it was -24.3% (active); in experiment [3] it was 22.5%; in experiment [4] it was 12.7%; in experiment [5] it was 24.7%; in experiment [6], 59.6%. Besides, in experiment [7], the growth is 24.5%.
For the molecule `CC(=O)c1cnc(-c2ccccc2)nc1CBr`, the growth in experiment [1] is 70.3%; in experiment [2] it was 86.4%; in experiment [3], 39.6%; in experiment [4], 52.2%; in experiment [5], 28.4%; in experiment [6], 99.8%. The growth in experiment [7] was 95.2%.
For the molecule `OCCNc1nc(NCCO)nc(Nc2ccc(C3=NN(c4cc(Cl)cc(Cl)c4)C(c4ccc(Cl)cc4)C3)cc2)n1` (centres undefined), the growth in experiment [1] was 52.1%; in experiment [2] it was -15.8% (active); in experiment [3] it was 23.4%; in experiment [4] it was 3.94% (active); in experiment [5], 4.84% (active); in experiment [6], 27.1%. In addition, in experiment [7], the growth is 19.3%.
Consider `COc1ccc(-c2nnc(N3CCN(C(=O)CN4CCN(c5ccc(OC)cc5)CC4)CC3)nc2-c2ccc(OC)cc2)cc1`, for which the growth in experiment [1] was -81.8% (active); in experiment [2], -68.1% (active); in experiment [3] it was -92.5% (active); in experiment [4] it was -69.8% (active); in experiment [5] it was -41.1% (active); in experiment [6] it was 33.9%. Moreover, the growth in experiment [7] was -13.1% (active).
For the molecule `Cc1c(Br)cccc1NC(=O)c1sc2nc3c(cc2c1N)CN(Cc1ccccc1)CC3`, the growth in experiment [1] was 29.3%; in experiment [2], -42.9% (active); in experiment [3], 18.4%; in experiment [4] it was 14.9%; in experiment [5], 16.8%; in experiment [6], 41.1%. In addition, in experiment [7], the growth was 23.5%.
Consider `Cc1cccc(C)c1NCc1nnc(-c2ccco2)o1`, for which the growth in experiment [1] was 99%; in experiment [2] it was 103%; in experiment [3], 93.8%; in experiment [4], 87.1%; in experiment [5], 84.1%; in experiment [6] it was 103%. In experiment [7], the growth was 91.6%.
Consider `C=CCn1c(SCC(=O)Nc2ccc(C(=O)/C=C/c3ccc(Cl)cc3)cc2)nnc1-c1cc(OC)c(OC)c(OC)c1`, for which the growth in experiment [1] is 94%; in experiment [2], 93.2%; in experiment [3], 98.2%; in experiment [4] it was 41%; in experiment [5] it was 6.42% (active); in experiment [6] it was 106%. Also, the growth in experiment [7] was 93.3%.
With `CC1CCCN(CCCCCOc2ccc3oc4ccccc4c(=O)c3c2)C1` (centres undefined), the growth in experiment [1] is 74.3%; in experiment [2], 46%; in experiment [3], 70.1%; in experiment [4], 63.1%; in experiment [5] it was 52.7%; in experiment [6], 85.3%. The growth in experiment [7] was 64.3%.
Consider `CCOC(=O)NC(Cc1ccccc1)c1ccccc1` (centres undefined), for which the growth was 96.5% in experiment [1]; 114% in experiment [2]; 95.2% in experiment [3]; 101% in experiment [4]; 96% in experiment [5]; 104% in experiment [6]. Further, the growth in experiment [7] was 110%.
In the case of `COc1ccc2oc(=O)cc(-c3c(C#N)c(N)n4nc(N)c(C#N)c4c3C#N)c2c1`, the growth was 89.3% in experiment [1]; 113% in experiment [2]; 98% in experiment [3]; 105% in experiment [4]; 108% in experiment [5]; 96.6% in experiment [6]. Also, the growth in experiment [7] was 99%.
Consider `O=C(Nc1cccc(-c2cccc(F)c2)c1)C1CCN(Cc2cccc3cccnc23)CC1`, for which the growth in experiment [1] is 76.3%; in experiment [2], 35%; in experiment [3], 43.3%; in experiment [4] it was 19.9%; in experiment [5], 33.8%; in experiment [6], -70.4% (active). Further, the growth in experiment [7] was 53.3%.
Consider `COc1ccc(NC(=O)c2sc3nc(C)c(C(C)=O)cc3c2N)cc1`, for which the growth is 86.5% in experiment [1]; 93.2% in experiment [2]; 97% in experiment [3]; 95.7% in experiment [4]; 88.6% in experiment [5]; 103% in experiment [6]. In addition, the growth in experiment [7] is 105%.
On to `COc1ccc(C(=O)c2cc(F)c(F)c(OC)c2F)cc1OC(=O)CCl`, for which the growth in experiment [1] is 36.3%; in experiment [2], -27.7% (active); in experiment [3] it was 20.6%; in experiment [4] it was 19.2%; in experiment [5], 20.5%; in experiment [6], 79.5%. Moreover, in experiment [7], the growth was 31.1%.
Consider `O=C1NCc2ccc3c(-c4cccc(Cl)c4)c[nH]c3c21`, for which the growth was 58.5% in experiment [1]; -26.2% (active) in experiment [2]; 20.7% in experiment [3]; 17.5% in experiment [4]; 14.2% in experiment [5]; 25.3% in experiment [6]. Further, the growth in experiment [7] is 19.1%.
With `CCOC(=O)/C(=C/c1c(-c2ccccc2)[nH]c2ccccc12)C(=O)c1ccc(Cl)cc1`, the growth in experiment [1] is 64.7%; in experiment [2], 9.31% (active); in experiment [3] it was 45.4%; in experiment [4], 28.4%; in experiment [5] it was 14%; in experiment [6], 67.1%. In addition, the growth in experiment [7] was 18.6%.
Turning to `O=C(Nc1ccc(S(=O)(=O)NC2CCCCCC2)cc1)C(c1ccccc1)S(=O)(=O)c1ccc(F)cc1` (centres undefined), the growth in experiment [1] was -3.97% (active); in experiment [2], -17% (active); in experiment [3], 24.6%; in experiment [4], 0.0605% (active); in experiment [5], 5.61% (active); in experiment [6] it was 15.4%. For the same molecule, the growth in experiment [7] was 5.09% (active).
On to `COc1cc2c(Nc3ccc(NC(=O)Nc4ccc(Cl)c(C(F)(F)F)c4)c(Cl)c3)ncnc2cc1OCCCN1CCN(C)CC1`, for which the growth in experiment [1] was 21.6%; in experiment [2] it was -71.2% (active); in experiment [3], -85.4% (active); in experiment [4] it was -77.4% (active); in experiment [5], -73.2% (active); in experiment [6], 20.2%. The growth in experiment [7] is -55.1% (active).

(Values after PubChem BioAssay (NCI).)
